# Compound activity as filed in PubChem.
# BAZ2B inh: blocks human BAZ2B | Q9UIF8 | Potency, µM (doses to about 114 µM), for the others: at the top dose activity change, negative = inhibition, actives largely listed as inhibitors | 360,000 compounds, 4.4% hits | AlphaScreen BAZ2B-H3K14Ac peptide displacement; note: % is set by controls: 0 for no effect and ±100 for the full control effect; nearly all actives have a fitted effect of over 60% in size
#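 Inhibition is scored as reduced AlphaScreen emission. The BAZ2B/b-H3(5-23)K14Ac complex (50 nM each) in PBS pH 7.4, 0.01% Tween-20 meets compound (up to 110 uM) for 30 min at RT before bead addition.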
# Sfp inh: Sfp phosphopantetheinyl transferase inhibition | Q9F4F7 | Biochemical Sfp PPTase activity, qHTS | Potency, µM, inactives show largest response in the series, negative = inhibition, usual class: inhibitors | 310,000 compounds, 3.5% hits;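 note: the enzyme is Sfp with the accession as filed and its product quenches rhodamine fluorescence; 0% = enzyme reaction without inhibitor and -100% = no enzyme wells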
#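 Compounds were incubated with enzyme (final 15 nM) for 15 min at room temperature before substrate addition started the reaction. Fluorescence at 525 nm excitation, 598 nm emission was recorded immediately and after 30 minutes.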
# HP1b chromo inh: blocks HP1-beta chromodomain binding to methylated histone tails; 390,000 compounds, 0.56% hits; P83916; Potency, µM (series often up to 114 µM), inactives show at the top dose activity change, negative = inhibition, usual class: inhibitors; AlphaScreen HP1-beta / biotin-H3K9me3 peptide binding; note: nearly all actives have a fitted effect of over 70% in size
#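 Compound inhibition of the preformed complex between 50 nM HP1-beta and 50 nM biotinylated H3K9me3 peptide was read by AlphaScreen. Buffer was PBS pH 7.4 with 0.01% Tween-20. Incubations ran 30 min at room temperature, with 10 ug/mL donor/acceptor beads.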
# L3MBTL1 inh: blocks human L3MBTL1 | Potency, µM (titrated, usually from 57.1 µM), for inactives: at the top dose activity, negative = inhibition, usual class: inhibitors | AID 485360 | 230,000 compounds, 0.66% hits | AlphaScreen L3MBTL1–H3K9me1 peptide binding | Q9Y468; note: % is set by controls: 0 for no effect and ±100 for the full control effect; nearly all actives have a fitted effect of over 60% in size
#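 L3MBTL1 50 nM + b-AHA-H3(1-15)K9me1 75 nM, 30 min RT; compound added, 30 min RT; streptavidin donor/Ni-chelate acceptor beads 10 ug/mL each final, 30 min RT dark; AlphaScreen read.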
# JMJD2A Tudor: blocks the human JMJD2A Tudor domain; O75164; AlphaScreen JMJD2A-Tudor / H3K4me3 peptide binding; Potency, µM (doses to about 114 µM), for inactives: top-dose activity change, negative = inhibition, usual class: inhibitors; 390,000 compounds, 4.4% hits; note: % is set by controls: 0 for no effect and ±100 for the full control effect; nearly all actives have a fitted effect of over 50% in size
# G9a inh: blocks human histone lysine methyltransferase G9a | Q96KQ7 | G9a H3K9 monomethylation, AlphaScreen, 2 h | Potency, µM (titrated, usually from 102 µM), for the others: at the top dose activity, negative = inhibition, usual class: inhibitors | 350,000 compounds, 8.8% hits; note: % is set by controls: 0 for no effect and ±100 for the full control effect; nearly all actives have a fitted effect of over 75% in size
#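 Chemiluminescent proximity detection of H3K9 monomethylation, read after 10 min bead incubation in the dark. Reaction: 20 nM G9a, 500 nM biotin-H3K9 peptide, 20 uM SAM cofactor, 2 h, room temperature, following 15 min enzyme-compound preincubation.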
# Active calls of the source: *; ? = inconclusive; nt = no result shown; [ ] = remark or other dose. Sampled rows, rich in hits. Any-hit rate of the full collection: about 12%. Calls come from the whole dose curve; as a rule, active = well fitted curve in the direction sought with a large enough effect; inconclusive = small, poorly fitted or top-dose-only effect, or another doubt; inactive = no such curve, though single readings can be large; an effect the other way counts as inactive or inconclusive. Potency is the fitted concentration of half-maximal effect.
SMILES,BAZ2B inh,Sfp inh,HP1b chromo inh,L3MBTL1 inh,JMJD2A Tudor,G9a inh
CN1CCN(S(=O)(=O)c2ccc(Cl)s2)CC1,-34%,-7%,-13%,nt,-10%,?
CC(C)COc1cccc(C(=O)NC(=S)NCc2cccnc2)c1,-35%,11%,-16%,-10%,?,45µM*
COc1ccc(C(=O)Nc2nc(CC(=O)NCCc3ccccc3)cs2)cc1,-6%,nt,16%,-8%,-18%,-7%
CC(=O)Nc1ccc2nc(-c3ccccn3)[nH]c2c1,?,50µM*,12%,6%,56µM*,?
COc1ccc(OC)c(CN2CCN(c3ccc(S(=O)(=O)N4CCCC4)cn3)CC2)c1,-11%,nt,-11%,50%,-35%,0%[2.33 µM]
COCCn1c(=O)c(-c2cn(C)c3ccccc23)nc2cnc(N3CCNCC3)nc21,nt,4%,nt,nt,nt,10%[0.501 µM]
N#Cc1c(N2CCCC(O)C2)nc(N)c2c(N)nc3c(c12)CC(=O)N3C12CC3CC(CC(C3)C1)C2 (stereo unspecified),?,?,?,?,56µM*,?
Cc1ccccc1C(=O)c1cccn1CC(=O)NCCN1CCN(c2cccc(C)c2C)CC1,?,-5%,?,nt,50µM*,-6%[59 µM]
Cc1ccc(-c2nc(Nc3cccc(C)c3)sc2CC(=O)O)cc1,-16%,20µM*,-9%,22%,?,nt
COc1ccc(NC(=S)Nc2cccc3ccccc23)cc1OC,?,-21%,-22%,nt,?,nt
O=C(c1cccs1)c1no[n+]([O-])c1C(=O)c1cccs1,?,32µM*,-38%,-6%,?,10µM*
NC(=O)c1ccsc1NC(=O)c1ccc(N2CCCC2=O)cc1,-30%,12%,17%,nt,-22%,45µM*
COCCCN1C2=C(C(=O)CC(C)(C)C2)C(c2ccc(OC)c(OC)c2)C2=C1CC(C)(C)CC2=O,-17%,25%,23%,-1%,-11%,71µM*
COc1ccc(C2C(C(=O)OC(C)C)=C(C)N=c3s/c(=C\c4cccs4)c(=O)n32)cc1 (stereo unspecified),?,-12%,-5%,1%,-30%,-12%
COc1cc(Br)c(/C=C(\C#N)c2nc3ccccc3[nH]2)cc1OC,-24%,nt,34%,nt,?,-48%[59 µM]
C/C(=C\C(=O)c1ccccc1)Nc1ccc(O)cc1,?,-21%,-36%,nt,?,28µM*
COc1cc(C2C(C#N)=C(N)Oc3cc(O)ccc32)cc2c1OCO2 (stereo unspecified),-11%,79µM*,?,-8%,2%[11.4 µM],-2%[59 µM]
Cc1ccc(S(=O)(=O)CCC(=O)OC(C)C(=O)N2CCc3ccccc32)cc1 (stereo unspecified),5%,nt,23%,3%,-19%,17%[0.501 µM]
CC(C)(C)C1=CC=C(C(C)(C)C)C(=O)C1=O,-16%,1.6µM*,nt,-15%,nt,2.2µM*
COc1cc(OC)c2ccc(=O)oc2c1C(CCN1CCN(c2ccccc2)CC1)c1ccc(N(C)C)cc1 (stereo unspecified),35µM*,14%,?,nt,22µM*,-138%[59 µM]
C=CCN(CC=C)S(=O)(=O)c1ccc2nc(NC(=O)C3CCCO3)sc2c1 (stereo unspecified),8%,7%,9%,4%,-25%,1.3µM*
COCC(=O)Nc1ccc(N2CCOCC2)c(S(=O)(=O)Nc2ccccc2OC)c1,nt,nt,?,-5%,-33%,nt
O=C1CCCN2N=C(SCC(=O)Nc3ccccc3C(F)(F)F)SC2=N1,56µM*,-3%,?,nt,?,19%
COc1cccc(C(=O)Nc2ccc(S(=O)(=O)Nc3cc(C)nc(C)n3)cc2)c1,-6%,12%,35%,-10%,-5%,?
CC1CC(C)CN(CCOc2cccc(Cl)c2Cl)C1 (stereo unspecified),?,-33%,?,2%,79µM*,13µM*
SMILES,BAZ2B inh,Sfp inh,HP1b chromo inh,L3MBTL1 inh,JMJD2A Tudor,G9a inh
CCOC(=O)C1=C(C)N=c2s/c(=C\c3ccc(C(=O)O)cc3)c(=O)n2C1c1ccc(F)cc1 (stereo unspecified),?,?,-10%,nt,?,79µM*
O=C(Cn1c(=O)c(CNc2ccccc2)cc2cc3c(cc21)OCCO3)Nc1ccccc1Cl,?,nt,52%,nt,?,?
Cc1ccc(NC(=O)c2cc3ccccc3o2)cc1Cl,26%,-13%,79%,88%,6%,nt
COC(=O)COc1ccc(S(=O)(=O)N2CCN(c3ccccc3)CC2)cc1,-5%,-1%,29%,3%,3%,10%
Cc1ccc2nc(C)cc(Nc3ccc4c(c3)OCCO4)c2c1,7%,?,8%,nt,-19%,45µM*
O=C(O)Cc1sc(Nc2cccc3ccccc23)nc1-c1ccccc1,?,nt,-17%,-7%,?,-42%[12.7 µM]
CN1C(=O)S/C(=C/c2cccn2-c2cccc(C(=O)O)c2)C1=O,?,3%,24%,?,-27%,-30%
CCCCn1c(-c2sccc2C)n[nH]c1=S,-18%,-25%,?,-13%,4.5µM*,7.9µM*
CC(C)=CCc1c(O)cc(O)c2c(=O)c3c(CC=C(C)C)c(O)ccc3oc12,nt,nt,-23%,nt,56µM*,nt
O=C(COC(=O)c1cnccn1)c1ccccc1,-10%,16%,28%,nt,-17%,-8%
C/C=C1\NC(=O)[C@H](C)NC(=O)[C@@H](NC(=O)[C@@H](Cc2ccc(O)cc2)NC(=O)[C@@H](NC(=O)/C(C)=C/C)C(C)C)[C@@H](C)OC(=O)[C@H](CCCCc2ccc(O)cc2)NC(=O)[C@@H](CCC(=O)O)NC1=O,nt,nt,14%,3%,-18%,nt
O=C(Cc1csc(NC(=O)Nc2ccc(Cl)cc2)n1)NCc1cccnc1,?,nt,4%,-4%,-31%,?
COC(=O)/C(=C/Nc1ccc(O)cc1)[N+](=O)[O-],-5%,-20%,10%,nt,?,2µM*
CCOC(=O)/C=C/c1cc(F)c(S(=O)(=O)N2CCN(S(=O)(=O)c3ccc4c(c3)OCCO4)CC2)cc1F,nt,nt,nt,nt,-4%,nt
CCNc1ncc2nc(-c3cc(F)cc(F)c3)c(=O)n(CCC#N)c2n1,nt,11%,nt,nt,nt,11%[0.501 µM]
CCn1c2ccc(F)cc2c2nnc(NN)nc21,?,?,34%,-9%,?,50µM*
